RAD52 inh: RAD52 (human) annealing inhibition | actives 0.46% (n = 360,000) | P43351 | AID 651710 | inhibition, % at 18.7 µM | recombinant RAD52 DNA annealing, FRET fluorescence;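 active = every replicate showing at least 50% inhibition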
NSD2 inh: inhibitors of human histone methyltransferase NSD2. O96028. NSD2 peptide methylation, AlphaScreen, 120 min. inhibition, % at 12.5 µM. actives 0.54% (n = 310,000); in the data active = inhibition above about 50%
Target sequence (O96028 whole entry, looked up): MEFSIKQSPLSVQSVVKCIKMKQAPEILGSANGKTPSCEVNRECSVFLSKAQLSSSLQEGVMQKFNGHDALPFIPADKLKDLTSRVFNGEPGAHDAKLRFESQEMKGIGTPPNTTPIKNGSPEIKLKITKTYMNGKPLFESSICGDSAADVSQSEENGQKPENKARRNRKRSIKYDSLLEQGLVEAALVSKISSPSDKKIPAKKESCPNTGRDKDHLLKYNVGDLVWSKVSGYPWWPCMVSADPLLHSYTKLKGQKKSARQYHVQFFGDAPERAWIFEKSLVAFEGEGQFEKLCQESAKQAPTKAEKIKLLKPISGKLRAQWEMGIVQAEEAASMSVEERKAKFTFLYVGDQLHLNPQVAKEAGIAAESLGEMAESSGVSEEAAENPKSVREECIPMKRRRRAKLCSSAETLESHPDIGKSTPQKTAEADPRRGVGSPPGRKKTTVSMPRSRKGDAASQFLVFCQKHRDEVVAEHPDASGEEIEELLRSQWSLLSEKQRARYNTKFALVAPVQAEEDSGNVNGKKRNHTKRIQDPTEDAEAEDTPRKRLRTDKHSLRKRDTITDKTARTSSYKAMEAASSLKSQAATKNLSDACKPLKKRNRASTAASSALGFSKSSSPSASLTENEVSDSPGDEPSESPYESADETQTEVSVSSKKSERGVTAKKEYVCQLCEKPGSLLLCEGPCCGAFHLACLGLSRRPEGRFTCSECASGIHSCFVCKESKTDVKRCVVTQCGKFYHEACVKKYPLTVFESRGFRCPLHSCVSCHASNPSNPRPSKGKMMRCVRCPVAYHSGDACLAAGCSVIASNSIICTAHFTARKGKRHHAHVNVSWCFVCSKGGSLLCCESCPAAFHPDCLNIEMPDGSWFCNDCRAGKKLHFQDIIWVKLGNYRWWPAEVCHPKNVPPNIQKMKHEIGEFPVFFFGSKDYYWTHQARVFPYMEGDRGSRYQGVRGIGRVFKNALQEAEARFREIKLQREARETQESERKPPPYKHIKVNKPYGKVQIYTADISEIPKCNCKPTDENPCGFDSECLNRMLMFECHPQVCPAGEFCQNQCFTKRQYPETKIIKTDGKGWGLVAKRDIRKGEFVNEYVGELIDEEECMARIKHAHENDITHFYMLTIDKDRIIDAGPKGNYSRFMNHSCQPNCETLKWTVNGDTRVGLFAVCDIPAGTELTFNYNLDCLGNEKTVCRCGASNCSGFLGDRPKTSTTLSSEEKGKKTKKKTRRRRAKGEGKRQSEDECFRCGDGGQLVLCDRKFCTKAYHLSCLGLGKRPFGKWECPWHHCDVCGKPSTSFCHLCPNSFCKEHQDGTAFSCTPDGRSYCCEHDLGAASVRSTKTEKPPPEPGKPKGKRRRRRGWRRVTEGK
CASP6 VEID inh: blocks human caspase-6 cleavage activity; P55212; purified caspase-6, Z-VEID-R110 cleavage fluorescence; inhibition, % at 12.5 µM; actives 0.53% (n = 350,000); AID 686996;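 active = mean inhibition across replicates at least about 35%, with every replicate also reaching that limit, limit read from the data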;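 also: 0% = median of neutral control wells and 100% = no fluorescence left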
MLL AF4-AF9 inh: blocks AF4 peptide binding to human AF9 | P42568 | AlphaScreen, biotin-AF4 peptide binding to FLAG-AF9 | inhibition, % at 10 µM | actives 0.47% (n = 350,000) | AID 651704;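 active = every replicate reaching a set inhibition limit, whatever the replicate mean, cut at about 25% in these data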;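 also: 0% = plate neutral control median and 100% = total signal loss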
miR-122 sensor: inhibitors of miR-122 in Huh7 cells; Huh7 miR-122 Renilla luciferase sensor, 48 h; neutral wells = 0, positive control = 100; activation (reporter increase), % at 12.5 µM; actives 0.3% (n = 340,000); AID 602342;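 active = mean replicate activation score at least 90 and every replicate individually at or above 90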;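 also: higher luciferase means less miR-122 activity so hits act as miR-122 inhibitors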
Numbers without * were called inactive; . = no result given; [ ] = remark or other dose. Sampled rows, rich in hits. Any-hit rate of the full collection: about 1.5%.

SMILES	RAD52 inh	NSD2 inh	CASP6 VEID inh	MLL AF4-AF9 inh	miR-122 sensor
CC(C)NC(=O)Nc1ccc2c(c1)C(=O)N([C@H](C)CO)C[C@@H](C)[C@H](CN(C)C(=O)Nc1ccc(F)cc1)OCCCC[C@@H](C)O2	-4.3	.	8.5	-2.1	-8.1[16.7 µM]
COCC(=O)N(C)C[C@@H]1Oc2cc(-c3cccnc3)ccc2S(=O)(=O)N([C@H](C)CO)C[C@H]1C	-0.1	.	-1.7	1.6	-1.4[16.7 µM]
CNC[C@@H]1OCCCC[C@H](C)Oc2ccc(N)cc2C(=O)N([C@@H](C)CO)C[C@H]1C	-126.9	.	0.4	2.6	-4.9[16.7 µM]
C[C@@H]1CN([C@@H](C)CO)C(=O)Cc2cc(NS(=O)(=O)c3ccc(F)cc3)ccc2O[C@@H]1CN(C)C(=O)Nc1ccc2c(c1)OCO2	.	.	.	.	1.5[16.7 µM]
CCCC(=O)Nc1ccc2c(c1)C(=O)N(C)[C@H]1CC[C@@H](CC(=O)NCC(F)(F)F)O[C@H]1CO2	.	.	.	.	143.3*[16.7 µM]
COc1ccc2c3c([nH]c2c1)[C@H](CO)N(C(=O)Nc1c(C)noc1C)CC31CCN(CC2CCCC2)CC1	8.0	.	0.0	4.2	.
O=c1[nH][nH]c2c([N+](=O)[O-])ccc(F)c12	-9.5	22.2	66.1*	1.1	.
CCN(CC)S(=O)(=O)c1cc(NS(=O)(=O)c2cccc(Cl)c2)ccc1C	-23.4	28.4	6.5	6.7	253.7*
CCOC(=O)C1CCN(C(=O)COC(=O)c2ccc([N+](=O)[O-])o2)CC1	-3.5	45.6	56.0*	-2.7	-5.9
COc1cc(S(=O)(=O)NC2CCCC2)c(OC)cc1Cl	.	2.1	.	.	293.1*
C[C@@H]1CN([C@H](C)CO)C(=O)c2cc(C#CC3(O)CCCC3)cnc2O[C@@H]1CN(C)C(=O)Nc1ccc2c(c1)OCO2	5.9	.	-3.8	-5.8	.
CCCN1[C@@H]2Cn3c(ccc(-c4ccc(F)cc4)c3=O)[C@H]1[C@@H](C(=O)NCC)[C@@H]2CO	4.0	.	-1.3	-1.1	.
CC1CCN(C2=C(NS(=O)(=O)c3ccc(Cl)cc3)C(=O)c3ccccc3C2=O)CC1	-3.2	14.3	6.9	14.4	-13.3
COc1ccc2c(c1)C(C)=CC(C)(C)N2S(=O)(=O)c1ccc(Br)cc1	-7.8	-2.9	1.0	-3.5	114.0*
COc1ccccc1-n1cnc2cc(NCc3ccccn3)ccc21	.	1.4	.	.	17.4
COc1ccc(NC(=O)N2CCCCN3[C@H](CO)[C@@H](c4ccc(C5=CCCC5)cc4)[C@H]3C2)cc1	64.9*	.	-0.7	11.7	1.8[16.7 µM]
O=C(NCC1CC1)[C@@H]1[C@@H](CO)[C@@H]2Cn3c(ccc(-c4ccccc4)c3=O)[C@@H]2N1CC1CC1	-7.5	.	-1.1	-7.5	3.4[16.7 µM]
C/C(=N\NC(=O)c1nnn(-c2nonc2N)c1C)c1ccc(OCc2ccccc2)cc1	-12.2	5.9	0.1	-2.8	4.8
CCc1ccc(NC2=CC(=O)CC(C)(C)C2)cc1	-10.7	2.7	.	0.2	.
Oc1ccc(N=Cc2ccc(OCc3ccccc3)cc2)cc1	-11.6	78.9*	8.1	3.2	-5.2
Cc1nnc(NC(=O)CSc2nnc(CCNC(=O)c3ccccc3F)n2C)s1	-11.4	0.3	-0.6	42.3*	-8.1
COc1ccc2c3c(n(C)c2c1)[C@H](CO)N(Cc1ccc(F)cc1)CC31CCN(CC2CC2)CC1	5.9	.	.	6.7	.
COc1cc(C2CC(=O)Oc3c(C(CCN4CCCC(C)C4)c4ccc(N(C)C)cc4)c(OC)cc(OC)c32)cc(OC)c1OC (configuration not stated)	5.2	.	4.6	39.1*	1.3
COc1cc(OC)c2c(-c3ccccc3)cc(=O)oc2c1C(CC(=O)N1CCCC1)c1ccc2c(c1)OCO2 (configuration not stated)	-9.1	.	1.6	4.8	64.1
C#CCOCCOCCOCCNc1nc(N2CCN(C(=O)C([C@@H](C)O)n3cc([C@@H](N)CCCCN)nn3)CC2)nc(N2CCN(C(=O)[C@H](CO)n3cc([C@@H](N)C(C)C)nn3)CC2)n1 (some centres not stated)	58.2*	.	-235.1	54.4*	-3.9
SMILES	RAD52 inh	NSD2 inh	CASP6 VEID inh	MLL AF4-AF9 inh	miR-122 sensor
O=C1NC2c3c(Cl)sc(Cl)c3C(=O)C2O1 (configuration not stated)	-41.6	44.0	69.3*	-10.2	-1.8
NS(=O)(=O)c1ccc(CNC(=O)/C=C/c2ccco2)cc1	-32.6	41.7	35.7*	-31.2	-3.0
CCOc1ccccc1OCCC(=O)NNC(=O)Cn1nc(C)cc1C	-3.8	4.1	46.3*	-0.5	-0.9
O=C1Nc2ccccc2C1Cc1ccccn1 (configuration not stated)	-17.4	-2.1	-0.8	-1.2	.
CC[C@H](C)/C=C(C)/C=C/c1cc2c(cn1)C(=O)[C@@](C)(OC(C)=O)C(O)=C2Cl	-31.3	.	51.4*	6.4	-0.5
Cc1ccc(C(=O)O)cc1N1C(=O)c2cccc3c([N+](=O)[O-])ccc(c23)C1=O	-130.3	48.9	41.5*	-12.6	-0.8
Cc1csc2nc3cc(C(N)=O)ccc3c(=O)n12	-11.0	.	0.9	54.5*	-1.7
O=C(Cc1cccc2ccccc12)Nc1ccc(OC(F)F)c(Cl)c1	4.4	-3.7	2.7	-1.3	94.0*
NC(=O)c1ccc(NC(=O)COC(=O)/C=C/c2ccc(Br)o2)cc1	-32.4	-0.2	80.2*	-2.6	5.3
COc1ccc(-n2nc(C(=O)NCc3ccco3)c3c4ccccc4n(C)c3c2=O)cc1	-2.7	1.0	2.1	-1.8	6.9
COc1ccc(OC)c(NC2=C(Cl)C(=O)N(Cc3ccccc3)C2=O)c1	-10.1	6.8	1.4	27.2*	.
O=[N+]([O-])c1cc(CN2CCCCCC2)ccc1O	-12.6	-0.3	-3.8	-1.3	-6.5
O=C(CCl)N1N=C(c2cccs2)CC1c1ccco1 (configuration not stated)	-187.7	7.9	8.7	4.0	.
CCN1[C@@H]2c3ccc(C4=CCCCC4)c(=O)n3C[C@H]1[C@H](CO)[C@H]2C(=O)NCCOC	9.2	.	1.6	-11.4	.
CC1CCc2c(c3ccccc3n2C(=O)CCl)C1 (configuration not stated)	-1.3	-0.7	95.7*	4.0	3.4
CC(C)C[C@H]1CN(CCCC[C@H]2CNC(=O)C(=O)N2CC2CCCCC2)C(=O)C(=O)N1Cc1ccccc1	-2.2	.	4.7	26.5*	.
Cc1noc(C)c1NC(=O)N(C)C[C@@H]1OCCCC[C@@H](C)Oc2ccc(NS(=O)(=O)c3ccc(Cl)cc3)cc2C(=O)N([C@H](C)CO)C[C@H]1C	19.2	.	-0.8	-10.3	-1.1[16.7 µM]
CCN1[C@@H]2c3ccc(-c4cncnc4)c(=O)n3C[C@@H]2[C@@H](CO)[C@@H]1C(=O)OC	-10.7	.	2.0	0.6	6.2[16.7 µM]
O=C(C[n+]1ccc(/C=C/c2ccccc2)cc1)c1ccc2c(c1)OCCO2	76.2*	48.1	10.3	17.4	-9.4
CCn1c(O)c(C=Nc2ccccc2)sc1=S	-28.4	-1.0	-8.7	4.2	.
CCCCCCSc1ccc([C@@H]2[C@H]3C(=O)N(CC)C(=O)[C@H]3[C@]3(C(=O)OC)CCCCN23)cc1OC	-195.0	.	0.1	47.5*	-0.8
COc1ccc2c3c(n(C)c2c1)[C@H](CO)N(Cc1ccccc1F)CC31CCN(CC2CC2)CC1	20.2	.	-0.5	40.0*	.
CC1CCC2(CC1)NC(=O)N(CC(=O)N(Cc1ccccc1)C(C)(C)C)C2=O (configuration not stated)	0.4	-3.1	-0.9	0.7	-3.6
COc1ccc(OCCN2CCC(C(=O)NC(c3ccccn3)c3ccccc3OC)CC2)cc1 (configuration not stated)	-7.0	1.8	49.2*	2.7	-3.5
CC(=NNC(=S)Nc1cccc(C)c1)c1ccccn1	-8.8	.	.	4.2	.

Screening data: PubChem, Broad Institute
